Assay results reported in ChEMBL document CHEMBL3988442, “University of Dundee, Small-Polar-MMV Screening Library” (2021).
The campaign covered roughly 48,000 compounds. About 13,000 (27%) showed an effect of 50% or more. The list shows a part of the results.

Tested on: Wolbachia pipientis
Experiment: Anti-Wolbachia Cell-Based Screen
Type: functional
Design: scale not given: in the data most compounds retested in dose-response had high values
Conditions: 5 µM

SMILES	Percent Effect [%]
COc1ccc(CNC2CCN(c3ccccc3)C2)c(OC)c1OC (stereo unspecified)	-16.13
Cn1ccnc1CN1C[C@H]2CN(S(C)(=O)=O)CCN2C1=O	-9.259
CC[C@H]1CN(S(=O)(=O)c2ccccc2)CC[C@H]1CC(=O)O	3.953
O=C(O)c1c(Cl)ncn1-c1ccccc1	76.14
Clc1cccc(OCCCN2CCOC(Cn3cncn3)C2)c1 (stereo unspecified)	125.7
CCc1ccsc1C(=O)NC(Cc1ccccc1)C(N)=O (stereo unspecified)	1.098
Cc1noc(-c2ccnc(N3CCN(C4CCOCC4)CC3)c2)n1	8.096
CCCN(CCC)S(=O)(=O)NC(C)C(=O)N(C)C (stereo unspecified)	-7.467
CC(C)n1ccnc1CN1CCCN(C(=O)c2cc(Cl)c[nH]2)CC1	1.928
CCOCC1CCCN(C(=O)NCc2ccc(-c3ccn[nH]3)cc2)C1 (stereo unspecified)	107.6
FC(F)(F)CCN(Cc1ccon1)C1CCCC1	5.052
CC1(C)CN(C(=O)Nc2ccc(Cn3cccn3)cc2)CCO1	-0.352
Cc1nnsc1C(=O)NCC1CCN(c2ccccn2)CC1	1.014
O=C(NCCNc1ncccn1)N1CCSCC1	-3.552
COc1nn(C)cc1C(=O)N1CCC(c2nnc(C(C)C)o2)CC1	80.59
CC(C)N1c2sc(-c3ccccc3)nc2CC1C(=O)NC1CCCC1 (stereo unspecified)	22.35
CC(C)n1cnnc1CN(C)C(=O)C1CCCN(CC(N)=O)C1 (stereo unspecified)	92.86
CN1CCN(Cc2cccc(NCc3cc[nH]n3)c2)CC1	-14.54
Cn1cc(C[C@H]2[C@@H](O)CCN2C(=O)C2CCC2)cn1	-13.15
CC1CCCN1Cc1cccc(C(=O)Nc2ccc3c(c2)CCC3=O)c1 (stereo unspecified)	51.3
CCN1CCC(NC(=O)NC2CCOc3ccc(Br)cc32)CC1 (stereo unspecified)	-7.217
Cc1cc(C(=O)NC2CCc3c(ccc(=O)n3CC(C)C)C2)no1 (stereo unspecified)	105.4
CSc1ccc2c(C)cc(N[C@@H](C)CO)nc2c1	-9.02
CN(Cc1ccc(Cl)c(F)c1)C(=O)c1ccncc1F	5.158

SMILES	Percent Effect [%]
CO[C@H]1CN(Cc2cccc(C#N)c2)[C@@H]2COC[C@H]12.O=C(O)C(F)(F)F	-6.68
CC(=O)N1CC(=O)N(c2ccccc2)CC12CCN(Cc1nccs1)C2.O=C(O)C(F)(F)F (stereo unspecified)	-14.31
COc1ccccc1OC1CN(C(=O)Cc2c(C)nc(N)nc2C)C1	-25.47
Cc1cccc(NC(=O)NC2CCN(C3CCOC3)CC2)c1 (stereo unspecified)	-12.46
Cc1cc(C(=O)N2CCCC(n3cncn3)C2)nn1C (stereo unspecified)	113.3
Cc1cccc(C)c1CN1C(=O)CC2(CCSC2)C1=O (stereo unspecified)	-6.047
CN1CCN(C(=O)c2cccn2C)Cc2cccnc21	105.6
CC(C)(C)n1ncc2c(=O)n(CC(=O)NCc3ccccc3Cl)cnc21	3.164
CCOCC1CN(Cc2ccc3c(c2)OCO3)Cc2ncn(C)c21 (stereo unspecified)	101.2
CCOCC1c2c(cnn2C)CCN1C(=O)c1cc(C)on1.O=C(O)C(F)(F)F (stereo unspecified)	118
COc1ccc(Br)c(C(=O)N2CCCC(c3nc(C)no3)C2)c1 (stereo unspecified)	-8.45
CN(C)C(=O)[C@@H]1C[C@@H]2[C@@H](CCN2Cc2nccs2)O1.O=C(O)C(F)(F)F	111.2
COc1cc(F)ccc1-c1cc(N)ccn1	-8.193
O=C(c1cnc(Nc2ccccc2)nc1)N1CCS(=O)(=O)CC1	6.856
Cc1cc(CSCc2csc(CS(C)(=O)=O)n2)no1	97.95
Cc1nn2cccnc2c1C(=O)N1CCCC(n2ccnc2)C1 (stereo unspecified)	4.541
CC(C#N)CN(C)C(=O)c1cn(-c2ccc(Br)cc2)cn1 (stereo unspecified)	17.58
Cc1nc(O)cc(C2CCN(C(=O)C(C)Cn3nc(C)nc3C)CC2)n1 (stereo unspecified)	-10.44
CCOCC1CN(S(C)(=O)=O)Cc2cnn(C)c21 (stereo unspecified)	-13.89
O=C(NCCc1cc(=O)[nH]cn1)c1[nH]nc2c1CCCC2	-3.827
Cc1n[nH]c(=O)c2c(NC(=O)CN3CCOC(C)C3)oc(C)c12 (stereo unspecified)	0.9329
O=C(O)C(F)(F)F.O=C(c1ccoc1)N1C[C@@H]2[C@@H](C1)OCC(=O)N2Cc1cccnc1	-4.595
OC1CCN(c2ccc(CNc3nc4ccccc4o3)cc2F)CC1	-1.066
CN(Cc1ccc([S+](C)[O-])cc1)c1ccc(C(F)(F)F)cn1 (stereo unspecified)	-27.71

SMILES	Percent Effect [%]
CC(c1nc(C2CC2)no1)N(C)Cc1ccc(Cl)cc1 (stereo unspecified)	-4.386
Cc1cnn(CC2CCCN2C(=O)c2nccnc2N)c1 (stereo unspecified)	124
O=C(C1CC(=O)N(c2ccccc2Br)C1)N1CCCCCC1 (stereo unspecified)	6.985
CCc1nc(C)c(C(=O)NCCN2CCCC2)s1	119.2
CC1CN(CC(=O)NC2CCCC2)CCN1c1ccc2nncn2n1 (stereo unspecified)	1.075
CN(C)CCOc1ccccc1N1CCN(C(=O)c2ccoc2)CC1	-4.916
O=C(CCCn1ccnc1)N1CCC2(CC1)[C@H](O)C[C@@H]2OCCO	0.2303
C=C(C)CN1CCOC(Cn2cncn2)C1 (stereo unspecified)	-5.235
Cc1ccc(N2CC[C@H]3[C@@H]2CCC(=O)N3CCN2CCOCC2)nn1.O=C(O)C(F)(F)F	-26.64
O=C(Cc1ccsc1)N1CCCC(c2n[nH]c3nccnc23)C1 (stereo unspecified)	-11.37
Cc1ccc(CNC(=O)Nc2nccs2)cn1	93.38
CCN(C(=O)c1ccc2nnc(C3CCN(S(C)(=O)=O)C3)n2c1)C(C)C (stereo unspecified)	-8.044
CCn1cc(NC(=O)NC2CCCc3c2cnn3CCO)cn1 (stereo unspecified)	0.905
CC(C)c1nc2c(n1C)CCN(CCCc1nc3ccccc3o1)C2	-2.699
COc1ccc(CN2CCC[C@H]2c2nc(-c3cncnc3N)no2)cc1	-2.568
CCOCC(O)CN1CCN(C(=O)c2cccc(F)c2)CC1 (stereo unspecified)	0.952
CCCNC(=O)Cn1c(-n2nc(C)cc2C)nc(CCC)cc1=O	109.3
CCCC1c2cccn2CCN1C(=O)c1cc(CC)no1 (stereo unspecified)	123.5
COC(=O)CNC(=O)CSCc1nc(O)c2cc(C(C)C)sc2n1	2.369
COc1ccccc1C(=O)Nc1c(F)c(C(=O)NC2CCCC2)nn1C	102.6
O=C(Cc1ccccn1)NCC1OCCc2cn(CC3CC3)nc21.O=C(O)C(F)(F)F (stereo unspecified)	-22.67
CCc1cnc(N2CC[C@@H]3CN(C(C)=O)CCO[C@@H]3C2)nc1	6.886
CCCNC(=O)c1ncn2c1CN(CC(C)C)S(=O)(=O)c1ccccc1-2	51.12
CCc1cc(NC(=O)N2CCC(Oc3cccnc3)C2)n(C)n1 (stereo unspecified)	-19.7

SMILES	Percent Effect [%]
COc1cccc2c1OCCCN(c1nc(N)nc3c1CCNC3)C2	-2.498
COc1ccccc1-c1cc(C(=O)Nc2nc[nH]n2)[nH]n1	103.1
CC1CCN(CCNC(=O)Nc2ccc(F)cc2Cl)CC1	1.976
CS(=O)(=O)c1ncc(CN2CCN3CCCC3C2)n1CC1CCCCC1 (stereo unspecified)	0.5285
CCc1ccc(CN2CCN(CCOC)[C@@H]3CS(=O)(=O)C[C@@H]32)cc1	-8.66
CN(C)C(=O)CNC(=O)c1cc2c(s1)CCN2S(C)(=O)=O	110.9
CCOCC(O)CNc1cncc(Br)c1 (stereo unspecified)	-4.889
Cn1ccc(CN2CCC(c3ccccc3)CC2)cc1=O	1.288
O=C(c1cccnc1)N1CCc2c(COCC3CC3)cncc2C1	11.19
Fc1ccc(CN2C[C@@H]3OCCN(CCN4CCCC4)[C@@H]3C2)cc1.O=C(O)C(F)(F)F.O=C(O)C(F)(F)F.O=C(O)C(F)(F)F	-5.638
C=C(C)COc1cccc(CN(C)C(C)c2ccncn2)c1 (stereo unspecified)	2.778
CCC(=O)N1CCCC(C(=O)NCc2noc(Cc3ccccc3)n2)C1 (stereo unspecified)	1.423
CCOCc1nn(CC2CC2)c2c1CN(Cc1ccco1)CC2.O=C(O)C(F)(F)F	-45.76
Cn1cc(C(=O)N2CC[C@@H]3[C@@H]2CCN3c2ncc(F)cn2)cn1.O=C(O)C(F)(F)F	3.256
COCCNC(=O)[C@H]1C[C@H]2OCC[C@H]2N(Cc2ccoc2)C1.O=C(O)C(F)(F)F	2.424
c1cc2c(c(-c3cc(N4CCOCC4)ncn3)c1)CCNC2	6.934
Cn1ccnc1COc1ccc(CN2CCN(CCO)CC2)cc1	-5.223
CC(CC(=O)NCCS(N)(=O)=O)C1CCCCC1 (stereo unspecified)	93.71
Cc1nc(CN2CCCC(NCc3ccsc3)C2)no1 (stereo unspecified)	1.864
CC(C)COc1cncc(NCCc2nnc3ccccn23)n1	6.284
Cc1ccccc1N1CC2(CCN(Cc3nccn3C)C2)CC1=O.O=C(O)C(F)(F)F (stereo unspecified)	12.68
O=C1NCCCCC1NC(=O)N1CCCc2ccccc21 (stereo unspecified)	0.9845
COCCCNc1nc(CNC(C)=O)cc(-c2ccco2)n1	96.87
CCCOC1CCCN(c2ccnc(C(=O)NCc3ccco3)c2)C1 (stereo unspecified)	6.201
